Values joined by “and” are separate entries in the source; they are usually repeats but may differ in a detail not shown here. Equal values may be shown once. Where a structure was tested more than once in an assay, its records may differ in their call. Active and inactive are the calls of the source. How the source made its calls: active means hit-call score of the fitted dose curve at least 0.9, where 1 is the maximum; inactive means score below 0.9.

The values that follow come from PubChem BioAssay (EPA / NIEHS).

The experiment in a line: CEETOX_H295R_OHPREG: CeeTox H295R High-throughput Steroidogenesis Assay for OH-Pregnenolone (OHPREG) (AID 2283434). As to conditions: actives raise or lower the signal. How it is done:
CEETOX_H295R is a cell-based, multiplexed-readout assay that uses H295R, a human adrenal gland cell line, with measurements taken at 48 hours after chemical dosing in a 96-well plate.CEETOX_H295R_OHPREG is one of 23 assay component(s) measured or calculated from the CEETOX_H295R assay. It is designed to make measurements of hormone induction, a form of inducible reporter, as detected with […] by HPLC-MS-MS technology.Data from the assay component CEETOX_H295R_OHPREG was analyzed into 1 assay endpoint. This assay endpoint, CEETOX_H295R_OHPREG, was analyzed with bidirectional fitting relative to DMSO as the negative control and baseline of activity. Using a type of inducible reporter, gain or loss-of-signal activity using HPLC-MS-MS was used to understand synthesis of 17alpha-hydroxypregnenolone in H295R cell line at 48hr of chemical exposure. To generalize the intended target to other relatable targets, this assay endpoint is annotated to the steroid hormone intended target family, where the subfamily is progestagens.
Cell culture and media preparation procedures were conducted in accordance with OECD Test No. 456 guidelines, with minor modifications. H295R cells (ATCC CRL-2128) were expanded for 5 passages and frozen in batches in liquid nitrogen. Prior to the steroidogenesis assay, H295R cells were thawed and passed at least 4 times. The maximum passage was 10. Cells were maintained in a 1:1 mixture of DMEM/F12 supplemented with 5ml/L ITS+ Premix (BD Bioscience) and 12.5 ml/L Nu-Serum (BD Bioscience). After seeding cells into 96-well plates at 50-60% confluency, cells were allowed to adhere overnight. Prior to chemical testing, culture medium was replaced with 175 uL medium containing 10 uM forskolin to stimulate steroidogenesis for 48 hours. Following prestimulation, forskolin medium was replaced with medium containing test chemical solubilized in DMSO (ensuring a final concentration of 0.1% DMSO). Test chemicals were incubated for 48 hours, then the medium was removed and split into 2 vials containing approximately 75uL each, and stored at -80 C prior to hormone analysis. For steroid quantification, media samples were shipped to OpAns, LLC (Durham, NC) on dry ice, and samples were thawed to room temperature prior to liquid-liquid extraction. Steroid hormones were extracted from media samples using methyl tertbutyl ether (MTBE). An extra derivatization with dansyl chloride was included for estrogen (estrone and estradiol) detection only. Steroid hormones were separated by HPLC, eluted using a reverse phase C18 gradient with electrospray positive ionization, followed by quantification by tandem mass spectrometry (MS/MS). Data were acquired on a MassHunter Workstation Acquisition version B03.01 (Agilent Technologies, Inc.) and processed using MassHunter Quantitative Analysis for QQQ. Accuracy was determined for each hormone analyte from 3 standards to determine upper and lower limits of quantification (ULOQ and LLOQ, respectively) using a 7-point standard curve. Precision and accuracy of the extraction and quantification methods were calculated as the percent relative standard deviation (%RSD) of the spiked standards and percent spiked standard recovered, respectively. The goal was to achieve 100% accuracy (i.e., recover all spiked-in standard at quantification with minimal loss during run time) and good precision (i.e., have %RSD <15% to ensure reproducibility). Test medium was removed following chemical exposure, and cell viability was evaluated in the same wells by MTT. MTT procedures were as follows: after removal of test medium, 500 uL of 0.5 mg/ml of 3-[4,5-dimethylthiazol-2-y]2,5-diphenyltetrazoliumbromide solution was added to the cells. Following a 4-hour incubation at 37 C and 5% CO2 to allow formazan-crystal formation, the MTT solution was removed and blue formazan salt crystals were solubilized using 500uL anhydrous isopropanol with shaking for 20 minutes. […]
A word on the AC50: it is the concentration giving half of the maximal activity seen. In the case of `O=S1(=O)OCC2C(CO1)C1(Cl)C(Cl)=C(Cl)C2(Cl)C1(Cl)Cl` (stereo not drawn), the half-maximal activity concentration (AC50) is 2.84 µM (active). Take `CCOP(=S)(Oc1ccc([N+](=O)[O-])cc1)c1ccccc1` (stereo not drawn): the call was inactive. As to `c1ccc(OP(Oc2ccccc2)Oc2ccccc2)cc1`, the compound was called inactive. As to `Cc1ccc(N)cc1N`, the result was inactive. On to `CCNc1nc(Cl)nc(NC(C)(C)C)n1`, for which the AC50 was 9.93 µM (active). Regarding `Nc1ccc2ccccc2c1`, the call was inactive. Still for that read-out and setting: the result for `Cc1ccc(O)cc1C` reads “inactive”. As for `CCC(C)(C)c1ccc(O)cc1`, the compound was classed as inactive. As to `c1ccc2c(c1)Nc1ccccc1S2`, the compound was called inactive; the AC50 is 6.86 µM (active) and 2.55 µM (active). As to `CCOP(=S)(NC(C)C)Oc1ccccc1C(=O)OC(C)C` (stereo not drawn), the result was inactive. On to `COP(N)(=S)OC`, for which the compound was classed as inactive.

In the case of `O=P(Oc1ccccc1)(Oc1ccccc1)Oc1ccccc1`, the AC50 was 3.68 µM (active). Regarding `CC(=O)c1ccc(-c2ccccc2)cc1`, the compound was classed as inactive. On to `CO/N=C(/C(=O)OC)c1ccccc1COc1ccccc1C`, for which the concentration at half-maximal activity (AC50) was 13.1 µM (active). As to `CCCCc1ccc(O)cc1`, the compound was called inactive. Consider `Nc1cc2c3c(c1)C(c1ccccc1)=N[C@@H](NC(=O)c1cccnc1)C(=O)N3CC2`, for which the AC50 was 27.6 µM (active). Turning to `ClC(Cl)=C(c1ccc(Cl)cc1)c1ccccc1Cl`, the compound was classed as inactive.

In the case of `Nc1ccc(Cl)cc1`, the compound was called inactive.

Turning to `CCCCOCCOP(=O)(OCCOCCCC)OCCOCCCC`, the outcome was inactive. The same measure, in the same setting: the result for `Nc1ccc([N+](=O)[O-])cc1Cl` reads “inactive”; that for `N#Cc1c(-c2ccc(Cl)cc2)[nH]c(C(F)(F)F)c1Br`, “inactive”.

Turning to `Cc1cccc(N)c1`, the result was inactive. Take `CCOP(=S)(OCC)SCn1nnc2ccccc2c1=O`: the result was inactive. Regarding `CC(C)Nc1ccc(Nc2ccccc2)cc1`, the call was inactive.

In the case of `CC(C)(C)c1ccc(O)cc1`, the call was inactive. As to `Oc1ccc(I)cc1`, the call was inactive. In the case of `O=S(=O)(c1ccc(O)cc1)c1ccc(O)cc1`, the outcome was inactive.
